What all share (assay): NCI-60 one-dose screen, 48 h (100 = growth as untreated, 0 = no growth, -100 = all killed)
Holding throughout (settings): 10 µM unless noted

Experiment [1] has as its system HCT-15 colon.
In experiment [2] the test system is HT29 colon.
Experiment [3] relates to SNB-75 CNS.
For experiment [4], the system named is SNB-19 CNS.
In experiment [5] the test system is U251 CNS.
Experiment [6] deals with PC-3 prostate.
Experiment [7] deals with SK-MEL-5 melanoma.
Experiment [8] has as its system UACC-62 melanoma.
Experiment [9] concerns LOX IMVI melanoma.
Experiment [10] deals with SK-MEL-28 melanoma.

About 83,000 compounds went through this panel and 20% of them were active in at least one assay; those are over-represented in the sample as a whole.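 Activity criterion: percent growth below 10, measured after cells in 96-well plates were exposed to a single compound concentration for 48 hours.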 Values without a mark were called inactive. The source made the active and inactive calls.

As to `CCCCCc1nc2c(c3c1CCCC3)CCCC2`, the growth in experiment [1] was 74.8%; in experiment [2], 55.4%; in [3], 82.1%; in [4], 72.8%; in experiment [5] it was 83.7%; in [6], 64.9%. Moreover, the growth in experiment [7] is 83.8%; in experiment [8], 82.2%; in [9], 88.3%; in [10], 100%.

`CC(C)CC(NC(=O)CN(Cc1ccccc1)S(C)(=O)=O)C(=O)O` (stereo not given): the growth in experiment [1] was 101%; in experiment [2] it was 97.4%; in experiment [3], 80%; in experiment [4], 91.6%; in [5], 103%; in experiment [6] it was 90.1%. Besides, the growth in [7] was 95%; in experiment [8], 89.2%; in experiment [9] it was 100%; in experiment [10] it was 100%.

For `CCOC(=O)c1c(/C=C/C(=O)O)nc2ccccc2c1/C=C/c1ccccc1`, the growth in experiment [1] was 23.9%; in experiment [2] it was 49.9%; in experiment [3] it was 15%; in experiment [4], 61.1%; in [5], 51.2%; in experiment [6], 53.5%. The growth in experiment [7] was 53.7%; in experiment [8], 45.5%; in experiment [9], 28.1%; in experiment [10] it was 45.8%.

Regarding `Cc1cccc(-c2nc(N(C)c3ccc4ncsc4c3)c3ccccc3n2)n1`, the growth in experiment [1] is 51.5%; in experiment [2] it was 50.1%; in [3] it was 94%; in experiment [4], 77.1%; in experiment [5], 82.2%; in experiment [6], 45.5%. Further, the growth is 22.4% in [7], 50.4% in experiment [8], 77.5% in experiment [9] and 72% in [10].

Take `COc1cc(/C=C/C(=O)c2cccc(-n3cc(-c4ccccc4)[nH]c3=O)c2)ccc1O`: the growth was 22.2% in experiment [1]; 44.5% in experiment [2]; 46.8% in [3]; 90.5% in experiment [4]; 16.6% in [5]; 61.3% in [6]. The growth in [7] is 68.5%; in experiment [8] it was 69.8%; in experiment [9] it was 18.7%; in experiment [10], 70.2%.

As for `CN(C)c1ccc(/C=C/C(=O)c2cccc(Nc3nc(Nc4ccccc4)nc(Nc4ccccc4)n3)c2)cc1`, the growth in experiment [1] is 80.5%; in experiment [2] it was 53.8%; in experiment [3] it was 5.3% (active); in experiment [4], 99.1%; in experiment [5], 91.5%; in experiment [6], 81.7%. Also, the growth is 69.5% in experiment [7], 91.2% in experiment [8], 88.7% in experiment [9] and 75% in [10].

For `CCN(CC)S(=O)(=O)c1cccc(-c2ccc3c(NC(=O)C4CC4)n[nH]c3c2)c1`, the growth in experiment [1] is 23.5% [6.25 µM]; in [2], 3.07% [6.25 µM] (active); in experiment [3], -7.53% [6.25 µM] (active); in experiment [4], 30.6% [6.25 µM]; in experiment [5], 12.1% [6.25 µM]; in experiment [6] it was 16.9% [6.25 µM]. The growth in experiment [7] was -37.2% [6.25 µM] (active); in [8], 28.7% [6.25 µM]; in experiment [9] it was 10.5% [6.25 µM]; in [10], 29.2% [6.25 µM].

For `Cc1cc(Cl)nc(NCc2cc(Nc3ccnc4cc(Cl)ccc34)ccc2F)n1`, the growth in experiment [1] was 11.7%; in [2] it was 9.26% (active); in experiment [3], 83.3%; in experiment [4], 80.6%; in [5] it was 48.9%; in experiment [6] it was 52.7%. The growth in experiment [7] is 56.5%; in experiment [8], 70.7%; in experiment [9], 10.4%; in experiment [10] it was 94.1%.

Turning to `C(=N\Nc1ncc(-c2cc3cc4c(cc3o2)OCO4)s1)/c1ccco1`, the growth was 18.4% in experiment [1]; 36.9% in experiment [2]; 51.2% in [3]; 53.9% in experiment [4]; 37% in [5]; 33.6% in [6]. Also, the growth was 87.4% in experiment [7], 88.8% in [8], -48.8% (active) in experiment [9] and 81% in experiment [10].

For `S=C(c1ccc2c(c1)OCO2)N1CCN(c2ccccc2Cl)CC1`, the growth was 96.2% in experiment [1]; 93.6% in experiment [2]; 100% in experiment [3]; 99.4% in experiment [4]; 95.2% in experiment [5]; 84.7% in [6]. Moreover, the growth in [7] was 89.6%; in experiment [8], 89.5%; in experiment [9], 111%; in experiment [10], 103%.

In the case of `O=C1NC(=Nc2ccc(Cl)cc2)S/C1=C\c1cn(-c2ccccc2)nc1-c1ccccc1`, the growth was 76% in [1]; 77.5% in [2]; 65.8% in experiment [3]; 90.2% in experiment [4]; 18.4% in [5]; 56.5% in experiment [6]. Further, the growth in experiment [7] is 94.9%; in experiment [8], 87.1%; in experiment [9], 90.5%; in [10] it was 97.8%.

With `CNc1ccc(NC)c2c1C(=O)c1ccccc1C2=O`, the growth was 77.1% in experiment [1]; 98.7% in experiment [2]; 52.3% in experiment [3]; 85.5% in experiment [4]; 87% in experiment [5]; 84% in experiment [6]. For the same compound, the growth in experiment [7] was 93.6%; in experiment [8], 87.9%; in [9], 84.9%; in experiment [10], 102%.

`COc1cccc2c1C(=O)c1c(O)c3c(c(O)c1C2=O)CC(O)(/C(C)=N/NC(=O)CCCCC(=O)N/N=C(\C)C1(O)Cc2c(O)c4c(c(O)c2C(OC2CC(N)C(O)C(C)O2)C1)C(=O)c1c(OC)cccc1C4=O)CC3OC1CC(N)C(O)C(C)O1` (stereo not given): the growth was 13.8% [5 µM] in experiment [1]; -68.9% [5 µM] (active) in experiment [2]; -67.7% [5 µM] (active) in [3]; -8.14% [5 µM] (active) in experiment [4]; 2.32% [5 µM] (active) in experiment [5]; -40.4% [5 µM] (active) in experiment [6]. Further, the growth in [7] was -89% [5 µM] (active); in experiment [8], -93% [5 µM] (active); in [9] it was 1.34% [5 µM] (active); in [10], -76.5% [5 µM] (active).

As to `O=C1c2cccc(NCCN=Cc3cc([N+](=O)[O-])ccc3O)c2C(=O)c2c(NCCN=Cc3cc([N+](=O)[O-])ccc3O)cccc21`, the growth in [1] was 82%; in [2], 37.1%; in experiment [3], 65.9%; in experiment [4] it was 50.4%; in [5] it was 44.5%; in experiment [6], 50%. Moreover, the growth was 92.1% in [7], 90.2% in experiment [8], 58.6% in [9] and 102% in [10].

For the compound `O=C(c1ccccc1)N1N=C(c2ccccc2)CC1c1nnc2n(Cc3ccccc3)c(=O)c3c4c(sc3n12)CCCC4` (stereo not given), the growth was 102% in experiment [1]; 101% in experiment [2]; 108% in [3]; 101% in experiment [4]; 98.3% in experiment [5]; 97.9% in experiment [6]. In addition, the growth is 109% in experiment [7], 112% in experiment [8], 91.8% in experiment [9] and 106% in experiment [10].

Take `COc1cccc(-c2nn(-c3ccccc3)cc2-c2ccnc(NCCCNC(=O)Nc3ccc(Cl)c(Cl)c3)c2)c1`: the growth was 6.61% (active) in experiment [1]; -36.4% (active) in experiment [2]; 25.4% in [3]; 27.7% in experiment [4]; -15.5% (active) in experiment [5]; 6.51% (active) in experiment [6]. Besides, the growth in [7] is -26.4% (active); in experiment [8] it was -29.7% (active); in experiment [9], -92.1% (active); in experiment [10], -29.2% (active).

Consider `O=C(O)c1ccc2c(c1)CCC2`, for which the growth in experiment [1] was 104%; in experiment [2] it was 103%; in experiment [3], 107%; in experiment [4] it was 103%; in [5] it was 104%; in [6] it was 106%. For the same compound, the growth is 108% in [7], 113% in experiment [8], 97% in experiment [9] and 112% in experiment [10].

For `COc1ccc2c(c1)[nH]c(=O)c1c3cccnc3cn21`, the growth in experiment [1] is 13.7%; in experiment [2], 8.6% (active); in experiment [3], 40.5%; in experiment [4] it was 32.7%; in experiment [5], 15.6%; in [6] it was 22%. Also, the growth in experiment [7] is -33.6% (active); in experiment [8] it was 16.5%; in experiment [9] it was 33.1%; in experiment [10] it was 70.8%.

Turning to `CCC(CO)Nc1nc2ccc(Cl)cc2c2ccccc12` (stereo not given), the growth in experiment [1] is 57.1%; in [2], 30.1%; in [3], 18.8%; in experiment [4], 53.8%; in experiment [5] it was 51.3%; in [6] it was 59.5%. Further, the growth is 68.4% in [7], 60.4% in experiment [8], 67.2% in [9] and 90.8% in [10].

Consider `O=C1CCC2=C3C4CCCCC4C(=O)C4CCCC(OC2C1)C34` (stereo not given), for which the growth in experiment [1] is 4.39% (active); in experiment [2] it was 85.6%; in [3] it was 43.1%; in experiment [4], 34.1%; in experiment [5], 4.33% (active); in experiment [6], 46.7%. The growth was -77.9% (active) in experiment [7], 50.3% in experiment [8], 1.47% (active) in experiment [9] and 52% in experiment [10].

Regarding `COC(=O)c1ccc(C2Nc3ccc(S(=O)(=O)Nc4ccc(C)c(C)c4)cc3C3OCCC23)cc1` (stereo not given), the growth in experiment [1] was 71.2%; in experiment [2], 83.7%; in experiment [3] it was 79.1%; in experiment [4], 78.2%; in experiment [5], 71.5%; in [6] it was 82.4%. The growth in experiment [7] is 58%; in experiment [8], 65.3%; in experiment [9] it was 93%; in experiment [10], 99.5%.

Consider `Cc1ccc(Nc2ccc(Nc3ccc(C)cc3)c3c2C(=O)c2cccc(O)c2C3=O)cc1`, for which the growth in experiment [1] was 100%; in experiment [2], 117%; in experiment [3] it was 93.8%; in experiment [4], 104%; in experiment [5], 104%; in [6], 78.9%. Moreover, the growth was 95.9% in experiment [7], 87.1% in [8], 91.5% in experiment [9] and 118% in experiment [10].

In the case of `O=C(N/N=C/c1ccncc1)c1ccc(C(F)(F)F)nc1Nc1cccc(C(F)(F)F)c1`, the growth in experiment [1] was 13.1%; in [2], 23.1%; in experiment [3] it was 46.7%; in experiment [4], 36%; in [5], 8.49% (active); in experiment [6], 20.5%. In addition, the growth in [7] was 10%; in experiment [8], 15.1%; in [9], 20.5%; in [10] it was 44.9%.

Take `CC1(c2ccccc2)NC(=O)N(NC(=O)CSc2nc(-c3cccs3)nc3ccccc23)C1=O` (stereo not given): the growth in experiment [1] is 91.2%; in experiment [2] it was 108%; in experiment [3], 96.4%; in [4], 92.2%; in [5], 94.6%; in experiment [6], 90.8%. Moreover, the growth in [7] was 85.2%; in [8] it was 69%; in experiment [9] it was 95.9%; in experiment [10] it was 115%.

With `Cc1cc(C)c(-c2c(C)cc(C)cc2CBr)c(CBr)c1`, the growth was 80.6% in [1]; 86.3% in experiment [2]; 92.3% in [3]; 86.2% in [4]; 73% in [5]; 78.4% in experiment [6]. The growth in [7] was 77.6%; in experiment [8], 70.9%; in experiment [9], 53%; in experiment [10], 86.9%.

With `COc1ccc(-c2cc(-c3ccc(Nc4nc(Nc5ccc(Cl)cc5)nc(Nc5ccc(Cl)cc5)n4)cc3)nc(N)c2C#N)cc1`, the growth in experiment [1] is 10.6%; in experiment [2] it was 2.33% (active); in [3], -74.1% (active); in experiment [4], 105%; in experiment [5], 10.9%; in experiment [6], 4.49% (active). The growth in [7] was -67.5% (active); in [8], 42.4%; in [9] it was -75.1% (active); in experiment [10] it was -47.5% (active).

The record behind these values is PubChem BioAssay (NCI).
